High-throughput results from PubChem.
The list is not random: actives were taken first. Their share in the collection is about 1.6%.
KCNQ2 inh – rat KCNQ2 potassium channel inhibitors, primary screen, cell-based, CHO-K1, FluxOR thallium flux, B-score | Potassium voltage-gated channel subfamily KQT member 2 (Rattus norvegicus), O88943 | 20 min; hits give low values | hit rate 1.1% among 310,000 | B-score at 10 µM;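 active means fluorescence ratio B-score at most minus 3 library SDs, with starting brightness B-score within 2 library SDs, cut at about -5.5 in these data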
KCNQ2 pot – potentiators of rat KCNQ2 potassium channel. B-score at 10 µM. hit rate 0.54% among 310,000. CHO-K1 KCNQ2, FluxOR thallium flux fluorescence; hits give high values. Potassium voltage-gated channel subfamily KQT member 2 (Rattus norvegicus), O88943. AID 2239, 2010;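 active means fluorescence ratio B-score at least 3 SD of library B-scores, with initial fluorescence B-score within 3 of them, cut at about 5.3 in these data; same plate scores as AID 2156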;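 further: B-score of peak minus minimum over baseline fluorescence ratio after K+ and Tl+ stimulus; positive B-score means potentiation of KCNQ2 with more thallium influx and brighter signal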
Kir21 conf inh – mouse Kir2.1 channel blockers, retest, confirmation, cell-based, FluxOR thallium flux, duplicate. shares compounds with KCNQ2 pot. Kir2.1-expressing cells, FluxOR thallium flux fluorescence; hits give low values. hit rate 41% among 2,300. Tl flux remaining, % of negative control (hits give low values), % at 10 µM;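 active means Primary-screen hit whose thallium flux fell at least 3 control SD below untreated wells in both duplicates, with normal baseline fluorescence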;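 further: 0% = blank wells without stimulus and 100% = stimulated no-compound controls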
HEK293 ctr – parental HEK293 activity in Kir2.1 inhibitor counter-screen; AID 2105; FluxOR signal as % of negative control (100 = no effect), % at 10 µM; hit rate 19% among 2,300; parental HEK293 cells, FluxOR thallium flux fluorescence; 0% = unstimulated blank wells; shares compounds with KCNQ2 pot;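 active means dye signal at least 3 control SD above or below untreated wells in both duplicates, raw fluorescence within 3, either direction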;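 further: percent is based on the flux ratio of peak minus minimum fluorescence over baseline F0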
CHO-K1 Tl ctr – nonspecific thallium flux increase in parental CHO-K1, confirmation, counter-screen for KCNQ2 potentiator project, cell-based, FluxOR thallium flux, duplicate. parental CHO-K1 cells, FluxOR thallium flux fluorescence; zero = vehicle mean+3SD, 100% = vehicle-minus-blank window. AID 2282, 2010. shares compounds with KCNQ2 pot. activity increase over 3SD of controls, % at 10 µM. hit rate 43% among 1,200;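 active means signal rise of at least 3 SD above the untreated control mean, in both duplicate wells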;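 further: counter screen of KCNQ2 potentiator hits so any rise reflects channel-independent effects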
KCNQ1 pot spec – human KCNQ1 channel potentiation off-target, confirmation, selectivity assay for KCNQ2 potentiator project, cell-based, CHO, FluxOR thallium flux; hit rate 28% among 1,200; shares compounds with KCNQ2 pot; activation over 3SD threshold, % at 10 µM; CHO KCNQ1 stable, FluxOR thallium flux fluorescence; beyond 3SD, as % of vehicle-control signal; AID 2283, 2010;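 active means fluorescence ratio rise of at least 3 SD of vehicle wells above their mean, in both replicate wells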;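 further: 0% = vehicle mean plus 3 SD and 100% = vehicle minus unstimulated blank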
Target sequence (P51787 whole entry, looked up): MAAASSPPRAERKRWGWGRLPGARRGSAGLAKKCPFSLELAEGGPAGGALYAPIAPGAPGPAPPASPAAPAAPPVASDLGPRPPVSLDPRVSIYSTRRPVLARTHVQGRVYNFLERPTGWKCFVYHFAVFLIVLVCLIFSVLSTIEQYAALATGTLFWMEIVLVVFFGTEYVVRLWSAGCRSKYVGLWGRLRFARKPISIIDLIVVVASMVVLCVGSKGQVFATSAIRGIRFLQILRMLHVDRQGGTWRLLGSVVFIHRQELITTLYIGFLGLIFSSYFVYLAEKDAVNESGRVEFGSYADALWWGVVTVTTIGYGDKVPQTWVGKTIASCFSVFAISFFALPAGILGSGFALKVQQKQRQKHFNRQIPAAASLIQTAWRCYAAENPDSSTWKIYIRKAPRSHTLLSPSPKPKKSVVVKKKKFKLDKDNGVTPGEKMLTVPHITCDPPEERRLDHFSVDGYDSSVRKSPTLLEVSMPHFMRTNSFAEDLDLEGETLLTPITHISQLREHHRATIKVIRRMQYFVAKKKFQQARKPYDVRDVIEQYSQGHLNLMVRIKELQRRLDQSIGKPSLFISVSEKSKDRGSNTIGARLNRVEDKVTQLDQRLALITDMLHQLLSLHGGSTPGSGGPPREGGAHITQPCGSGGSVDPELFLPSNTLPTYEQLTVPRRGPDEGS
KCNQ2 pot conf – rat KCNQ2 channel potentiators, confirmation, cell-based, CHO, FluxOR thallium flux, duplicate | potentiation, less the hit threshold, % at 10 µM | shares compounds with KCNQ2 pot | CHO-KCNQ2 cells, FluxOR thallium flux fluorescence | hit rate 68% among 1,200 | AID 2287, 2010;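 active means fluorescence ratio rising 3 SD or more over the vehicle control mean in both replicates, plus primary screen hit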;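 further: peak minus minimum thallium fluorescence divided by baseline after K/Tl stimulus; 0% = vehicle mean plus 3 SD and 100% = vehicle minus unstimulated blank difference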
Kir21 spec – mouse Kir2.1 channel activation off-target, confirmation, selectivity assay for KCNQ2 potentiator project, cell-based, HEK293, FluxOR thallium flux | shares compounds with KCNQ2 pot | HEK293 Kir2.1, FluxOR thallium flux fluorescence | activity over 3SD threshold, % at 10 µM | hit rate 2% among 1,200;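 active means fluorescence ratio rise of at least 3 SD above the vehicle-control mean, seen in both replicates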;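 further: 0% = vehicle mean plus 3 SD and 100% = vehicle minus no-stimulus blank window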
KCNQ2 W236L MoA – potentiators of retigabine-insensitive KCNQ2 W236L, mechanism study for KCNQ2 potentiator project, cell-based, rat KCNQ2 W236L, CHO, automated patch clamp; current increase over 3SD of negative controls (%), hits give high values, % at 25 µM; automated patch clamp current; shares compounds with KCNQ2 pot; hit rate 10% among 940;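 active means current increase at least 3 SD of the untreated controls above them in both duplicate recordings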
Active calls of the source: *; i = inactive; x = no result shown.

SMILES | KCNQ2 inh | KCNQ2 pot | Kir21 conf inh | HEK293 ctr | others
Cc1ccc(SCc2c(-c3ccccc3)nn(C)c2Cl)cc1 | i | x | x | x
COc1cc(NC(=O)CN(C)S(=O)(=O)c2ccc(-c3ccc(=O)[nH]n3)s2)cc(OC)c1 | i | 0.43 | x | x
Cc1ccc(-n2c3c(c(=O)[nH]c2=O)C(NS(=O)(=O)c2ccc(Cl)cc2)(C(F)(F)F)C(=O)N3)cc1 (centres undefined) | i | x | x | x
Cc1ccc(NC(=O)CN(c2ccccc2)S(=O)(=O)N(C)C)cc1C | i | x | x | x
COc1cc(/C=N/NC(=O)c2cccc([N+](=O)[O-])c2)cc(OC)c1O | i | 1.9 | x | x
Cc1coc2c1C(=O)C(=O)c1c-2ccc2c1CCCC2(C)C | i | x | x | x
N#CC(c1cccc(C(F)(F)F)c1)(c1ncc(C(F)(F)F)cc1Cl)N1CCOCC1 (centres undefined) | i | x | x | x
O=c1c2ccccc2nc(-c2ccco2)n1Cc1ccccc1 | i | x | x | x
CCN(CC)CCSc1nnc2c3ccccc3n(CCc3ccccc3)c2n1 | i | x | x | x
Cc1nn(C)cc1/C=C1\SC(=S)NC1=O | i | 0.35 | x | x
Cc1ccc(C)c(Cn2c3ccccc3c3cnn(CC(=O)NCCCN4CCCCC4)c(=O)c32)c1 | i | 0.21 | 60%* | i
COC(=O)C1=NN(C(=O)c2cccc(Br)c2)C(O)(c2ccc(Cl)cc2)C1 (centres undefined) | i | 16* | i | i | CHO-K1 Tl ctr=18*;KCNQ1 pot spec=-8;KCNQ2 pot conf=65*;Kir21 spec=-24;KCNQ2 W236L MoA=i
CCSC(=S)c1c(C)[nH]n(-c2ccccc2)c1=O | i | 7* | i | 222%* | CHO-K1 Tl ctr=-21;KCNQ1 pot spec=-9;KCNQ2 pot conf=-4;Kir21 spec=-28;KCNQ2 W236L MoA=i
COc1ccc(/C=C2/S/C(=N/S(=O)(=O)Cc3ccccc3)NC2=O)cc1OC | i | 0.02 | x | x
Cc1ccc(C(=O)Nc2ccccc2N2CCCCC2)o1 | i | 0.17 | x | x
Cc1[nH]n(-c2ccccc2)c(=O)c1C(c1ccccc1[N+](=O)[O-])C(C#N)C#N (centres undefined) | i | x | x | x
O=C(Cn1ncc2c3ccccc3n(Cc3cccc(Cl)c3)c2c1=O)NCC1CCCO1 (centres undefined) | i | 8.2* | i | i | CHO-K1 Tl ctr=69*;KCNQ1 pot spec=-27;KCNQ2 pot conf=2.4*;Kir21 spec=-16;KCNQ2 W236L MoA=i
N#Cc1c(OCC(=O)c2ccccc2)nc2c(c1-c1ccco1)CCc1ccccc1-2 | i | 20* | i | 145%* | CHO-K1 Tl ctr=2.2*;KCNQ1 pot spec=-3;KCNQ2 pot conf=42*;Kir21 spec=-37;KCNQ2 W236L MoA=i
O=C(CSc1nnc(SCc2ccc(Cl)cc2)s1)N/N=C/c1ccc(Cl)cc1Cl | i | x | x | x
O=S(=O)(Nc1cccc(CCc2ccccn2)c1)c1ccc(Cl)cc1 | i | x | i | i
Oc1ccc(N=Nc2ccc3c(c2)OCCO3)c2ncccc12 | i | 12* | i | i | CHO-K1 Tl ctr=2.9*;KCNQ1 pot spec=-19;KCNQ2 pot conf=-20;Kir21 spec=-35
CCCc1ccc2oc(C(=O)N(C)CCn3ccnc3C)c(C)c2c1 | i | 1.7 | x | x
O=C(Nc1ccc(Cl)cc1)C(Cl)C(=O)c1ccccc1 (centres undefined) | i | 0.25 | 70%* | i
CCCOC1CCCN(Cc2nc(-c3ccc(C(=O)OC)cc3)no2)C1 (centres undefined) | i | x | x | x
Cc1ccc(C(C)C)c(OCCN)c1 | i | 0.89 | x | x
SMILES | KCNQ2 inh | KCNQ2 pot | Kir21 conf inh | HEK293 ctr | others
CCn1c(=S)[nH]c2scc(-c3cccs3)c2c1=O | i | 18* | i | 508%* | CHO-K1 Tl ctr=3.7*;KCNQ1 pot spec=-18;KCNQ2 pot conf=94*;Kir21 spec=1.6*;KCNQ2 W236L MoA=i
CC1CCCCC1NC(=O)CCN1C(=O)C2C3C=CC(C3)C2C1=O (centres undefined) | i | 1.6 | x | x
O=C(CCCCCn1nnc2ccccc2c1=O)Nc1ccccc1F | i | x | x | x
O=C(NC1CCCC1)C1CCN(C(=O)c2cc(Cl)ccc2Cl)CC1 | i | x | x | x
O=C(O)CC(NC(=O)c1ccncc1)c1ccccc1 (centres undefined) | i | x | x | x
CC(=O)Nc1ccc(NCc2ccc(C)s2)cc1 | i | 3.8 | x | x
Clc1cccc(NCc2nnc(SCc3ccccc3Cl)o2)c1 | i | x | x | x
CCC(=O)N(CC)c1nc(-c2ccc(OC)cc2)cs1 | i | 2.6 | i | i
O=C(COc1ccc(Cl)cc1Cl)OCC(=O)N1CCCc2ccccc21 | i | 0.48 | x | x
Cc1cc(C(F)(F)F)nc(SCC(=O)NC2CC3CCC2C3)n1 (centres undefined) | i | 6* | x | x | CHO-K1 Tl ctr=-13;KCNQ1 pot spec=-11;KCNQ2 pot conf=43*;Kir21 spec=-54;KCNQ2 W236L MoA=i
Cn1nnc(NC(=O)c2cccc([N+](=O)[O-])c2)n1 | i | x | x | x
COc1ccccc1C(C)NCC(=O)Nc1c(F)cccc1F (centres undefined) | i | 0.99 | x | x
CC(Nc1ccc(Cl)cc1)c1cc(Cl)ccc1O (centres undefined) | i | 4.2 | 59%* | i
CCc1nnc(NC(=O)c2nc(S(=O)(=O)Cc3ccccc3)ncc2Cl)s1 | i | 12* | i | i | CHO-K1 Tl ctr=97*;KCNQ1 pot spec=-19;KCNQ2 pot conf=87*;Kir21 spec=-44;KCNQ2 W236L MoA=70%*
CCN(CC)S(=O)(=O)c1cc(C(=O)Nc2cc(C)[nH]n2)ccc1Cl | i | 0.34 | x | x
Cc1ccc(O)c(C(=O)CC(=O)c2ccc(Cl)cc2)c1 | i | 6.2* | i | i | CHO-K1 Tl ctr=-9;KCNQ1 pot spec=-18;KCNQ2 pot conf=-11;Kir21 spec=-34
O=C(NC(=S)N1CCCCCC1)c1ccccc1Cl | i | 4.3 | x | x
CCN(Cc1ccccc1)C(=O)CS(=O)(=O)c1ccccc1 | i | 0.6 | x | x
CN(C)CCNC(=O)/C(=C/c1ccc(-c2ccc(Cl)cc2)o1)NC(=O)c1ccccc1 | i | x | x | x
COc1ccc(Nc2nc(C)nc3c2nnn3Cc2ccccc2Cl)c(OC)c1 | i | x | x | x
CCOC(=O)c1c(NS(=O)(=O)Cc2ccccc2)sc2c1CCCC2 | i | x | i | 338%*
O=C(CCC(=O)c1ccc(F)cc1)NC1CCCN(Cc2ccccc2F)C1 (centres undefined) | i | 1.3 | x | x
CN(Cc1nc(-c2ccccc2)no1)C1CCOCC1 | i | 1.5 | x | x
COc1ccc2oc(C(=O)N3CCN(c4ncccn4)CC3)c(C)c2c1 | i | 0.12 | x | x
O=C(CC1(c2ccc(Cl)cc2)C2CC3CC(C2)CC1C3)NCCO (centres undefined) | i | 5.4* | i | i | CHO-K1 Tl ctr=48*;KCNQ1 pot spec=72*;KCNQ2 pot conf=14*;Kir21 spec=-46;KCNQ2 W236L MoA=i
COc1ccc(N2C(=O)C3C(c4ccc(C(=O)O)cc4)NC(Cc4ccccc4)(C(=O)O)C3C2=O)c([N+](=O)[O-])c1 (centres undefined) | i | 0.55 | x | x
COc1ccc(OC)c(S(=O)(=O)Nc2cccc3ccc(O)cc23)c1 | i | 0.59 | x | x
